In the library only some 2.8% were active in any assay of this set; here they are far more common.
WRN inhibitor = qHTS for Inhibitors of WRN Helicase; WRN helicase unwinding, fluorescent forked duplex, kinetic; Potency, µM (series often up to 114 µM), for the others: top-dose activity change, negative = inhibition, most hits filed as inhibitors; hit rate 0.46% among 360,000; AID 651768, 2012; note: potency is the fitted concentration of half-maximal effect; % is set by controls: 0 for no effect and ±100 for the full control effect; nearly all actives have a fitted effect of over 55% in size
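Fluorescence dequenching readout, ex 525 nm/em 598 nm, kinetic mode: forked duplex DNA (100 nM final) with adjacent fluorophore and quencher unwound by WRN (20 nM final) with 2 mM ATP. Compound preincubation 15 min, room temperature.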
PI5P4Ka inh = qHTS for Inhibitors of phosphatidylinositol 5-phosphate 4-kinase (PI5P4K). PI5P4Kalpha enzyme, ADP-Glo luminescence, 60 min; hits give low values. max response, %. hit rate 1.2% among 330,000; active = max response of -50% or lower; inconclusive = between -30% and -50%; inactive = -30% or higher; note: value at the top dose of about 77 µM; % is set by controls: 0 for no effect and ±100 for the full control effect
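PI5P4Kalpha ADP-Glo assay; 5 microM ATP final; 60 min RT reaction; HEPES pH 7.4/EGTA/CHAPS, 5% DMSO; controls lacking substrate or enzyme; luminescent end-point.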
Pol kappa inh = qHTS for Inhibitors of Polymerase Kappa; Potency, µM (top dose mostly 107 µM), for the others: top-dose activity, negative = inhibition, most hits filed as inhibitors; DNA polymerase kappa (Homo sapiens), Q9UBT6; AID 588579, 2011; hit rate 0.53% among 400,000; purified Pol kappa, fluorescent DNA synthesis assay, 10 min; note: potency is the fitted concentration of half-maximal effect; % is set by controls: 0 for no effect and ±100 for the full control effect
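10 nM Pol kappa was preincubated with compounds for 15 min at room temperature. Reaction started with 50 nM (final) substrate. Fluorescence read kinetically at 0 and 10 min.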
Pol beta inh = qHTS Assay for Inhibitors of DNA Polymerase Beta. Potency, µM (doses to about 114 µM), without a hit: at the highest dose activity change, negative = inhibition, actives largely listed as inhibitors. Pol beta primer extension/strand displacement, fluorescence kinetic. AID 485314, 2010. P06746. hit rate 1.3% among 340,000; note: potency is the fitted concentration of half-maximal effect; % is set by controls: 0 for no effect and ±100 for the full control effect
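Kinetic readout of DNA synthesis with strand displacement by Pol beta. Compound and 10 nM enzyme sit 15 min at room temperature; 50 nM substrate starts the reaction, read immediately and at 10 min.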
POLI inh = qHTS for Inhibitors of Polymerase Iota; DNA polymerase iota (Homo sapiens), Q9UNA4; Pol iota fluorescent replication assay, 10 min; Potency, µM (highest dose often 115 µM), for the others: at the highest dose activity, negative = inhibition, hits mostly inhibitors; hit rate 1% among 390,000; note: potency is the fitted concentration of half-maximal effect
Target sequence (Q9UNA4 whole entry, looked up): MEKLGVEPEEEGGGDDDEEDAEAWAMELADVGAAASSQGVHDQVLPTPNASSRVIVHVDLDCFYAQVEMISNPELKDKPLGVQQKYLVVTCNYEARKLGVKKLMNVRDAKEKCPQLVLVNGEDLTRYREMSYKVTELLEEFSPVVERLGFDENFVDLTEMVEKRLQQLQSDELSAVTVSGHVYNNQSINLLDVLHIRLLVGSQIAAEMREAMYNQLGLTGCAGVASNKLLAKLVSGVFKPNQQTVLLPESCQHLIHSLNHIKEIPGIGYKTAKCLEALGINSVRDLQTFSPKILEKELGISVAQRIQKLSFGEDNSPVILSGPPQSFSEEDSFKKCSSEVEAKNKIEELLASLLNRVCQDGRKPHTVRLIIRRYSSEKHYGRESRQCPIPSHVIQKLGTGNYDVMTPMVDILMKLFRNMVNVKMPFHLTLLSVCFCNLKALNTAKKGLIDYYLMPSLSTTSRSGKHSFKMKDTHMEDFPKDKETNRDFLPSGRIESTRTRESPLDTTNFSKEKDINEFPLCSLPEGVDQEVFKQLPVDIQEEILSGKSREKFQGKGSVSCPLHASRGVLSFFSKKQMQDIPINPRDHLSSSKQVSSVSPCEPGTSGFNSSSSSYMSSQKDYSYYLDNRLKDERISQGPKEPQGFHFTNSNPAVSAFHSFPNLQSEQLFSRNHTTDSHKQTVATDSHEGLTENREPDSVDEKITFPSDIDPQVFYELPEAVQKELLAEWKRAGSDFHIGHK
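Fluorescent replication assay read twice, at 0 min and 10 min after adding 50 nM (final) substrate. Enzyme (10 nM) and compounds were first incubated 15 min at room temperature; enzyme-free buffer wells were negative controls.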
Pol eta inh = qHTS for Inhibitors of Polymerase Eta | DNA polymerase eta (Homo sapiens), Q9Y253 | recombinant Pol eta, fluorescent DNA replication assay | Potency, µM (series often up to 114 µM), without a hit: top-dose activity change, negative = inhibition, actives largely listed as inhibitors | hit rate 1.2% among 390,000 | AID 588591, 2011; note: potency is the fitted concentration of half-maximal effect; % is set by controls: 0 for no effect and ±100 for the full control effect
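Pol eta at 10 nM preincubated with compounds 15 min at room temperature; reaction started with fluorescent substrate (50 nM final) and read kinetically at 0 and 10 min.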
Active calls of the source: *; ? = inconclusive; nt = no result shown; [ ] = remark or other dose. Unless noted, calls come from the whole dose curve; as a rule, active = well fitted curve in the direction sought with a large enough effect; inconclusive = small, poorly fitted or top-dose-only effect, or another doubt; inactive = no such curve, though single readings can be large; an effect the other way counts as inactive or inconclusive.

SMILES	WRN inhibitor	PI5P4Ka inh	Pol kappa inh	Pol beta inh	POLI inh	Pol eta inh
O=C(Cn1c(=O)cnc2ccccc21)N1CCN(S(=O)(=O)c2ccccc2Br)CC1	-9%	4	-1%	nt	-2%	-13%
Cn1c(SCC(=O)Nc2ccc(Br)cn2)nnc1C1CC1	-1%	-22	-42%	?	?	79µM*
Oc1c(/C=C/C=C/C=Nc2ccccc2)sc(=S)n1Cc1ccccc1	-30%	-79*	79µM*	-58%	25µM*	?
O=C1CC(=Nc2ccc([N+](=O)[O-])cc2)NN1c1c(Cl)cc(Cl)cc1Cl	4%	?	nt	nt	nt	79µM*
CC(/C=N/n1c(-c2ccc(Cl)cc2)n[nH]c1=S)=C\c1ccco1	-12%[11.6 µM]	?	?	?	?	18µM*
COc1cc(CNCCSc2nnnn2C)ccc1OCc1ccc(C)cc1	nt	nt	-7%	-2%	?	-13%
C=CCC(C(=O)OC)(C(=O)OC)c1ccccc1[N+](=O)[O-]	-1%[57.1 µM]	2	0%	-1%	18%	-6%
CCN=C1S/C(=C\c2ccc(-c3cccc(C(=O)O)c3)o2)C(=O)N1CC	-19%	-27	-48%	11µM*	?	20µM*
O=C(CSc1nc(Nc2ccc(F)cc2)c2ccccc2n1)c1ccc(F)cc1	nt	nt	-2%[60.1 µM]	4%	22%	-23%
O=C(Nc1ccc(F)cc1)c1oc2ccccc2c1NC(=O)C1CCCCC1	nt	nt	-34%	-14%	7%	-22%
CC(C)OC(=O)C1Cc2ccccc2CN1S(=O)(=O)c1cccs1 (stereo unspecified)	-2%[11.6 µM]	-11	-31%	32µM*	?	?
COc1cccc(/C=N\NC(=O)c2ccc(Cn3cc(Br)c([N+](=O)[O-])n3)o2)c1O	-18%	-8	-12%	40µM*	-7%	-11%
N#Cc1ccc2c(=O)n(-c3ccccc3)sc2c1	-4%	-85*	nt	nt	nt	-9%
CCn1nnc2cc(C(=O)O)ccc21	-7%	-27	-16%	-28%	80%	?
O=C(Nc1ccc(F)cc1F)c1cccc2c1C(=O)N(C1CCCCC1)C2	nt	nt	-39%	13µM*	?	-22%
C[C@H](CO)N1C[C@H](C)[C@@H](CN(C)S(=O)(=O)c2ccc(C#N)cc2)OCc2cn(nn2)CCCC1=O	6%	0	nt	nt	nt	-8%
CC1CCCC(NC(=O)COC(=O)/C=C/c2ccco2)C1C (stereo unspecified)	-4%	-8	-26%	nt	71µM*	-3%
COc1ccccc1C1C2=C(N=c3s/c(=C/c4cccc(OCC(=O)O)c4)c(=O)n31)c1ccccc1CC2 (stereo unspecified)	-32%	?	-31%	50µM*	?	40µM*
O=C(N/N=C/c1ccccc1)c1ccc(NC(=O)c2ccc(F)cc2)cc1	0%	-13	0%	-2%	131%	-14%
CNC(=O)COC(=O)c1c2c(nc3ccccc13)CCC2	-17%[57.1 µM]	?	?	20µM*	8.9µM*	25µM*
Cc1ccc(/C=C2\C(=O)ON=C2c2ccccc2)o1	3%	3	-1%	27%	64%	-4%
O=C(O)c1ccc(CN2C[C@@H](CO)O[C@@H](n3cnc4c(NCc5ccc(F)cc5)ncnc43)C2)cc1	4%	-3	nt	nt	nt	nt
CC(NC(=O)c1ccccc1)C(c1cccs1)N1CCOCC1 (stereo unspecified)	-3%	-2	-9%	-1%	30%	-5%
CC(C)(C)c1ccc(/C=C2\Oc3cc(O)ccc3C2=O)cc1	-13%	18	-16%	0%	-3%	-3%
Cc1cccc(C(=O)OCC(=O)c2ccc3c(c2)OCO3)c1O	?	16	-10%	5%	13%	-8%
SMILES	WRN inhibitor	PI5P4Ka inh	Pol kappa inh	Pol beta inh	POLI inh	Pol eta inh
CN1C(=O)/C(=C/c2ccc(OCc3ccc(C(=O)O)cc3)c(Cl)c2)NC1=S	?	-20	-2%	35µM*	72%	?
N#C/C(=N\Nc1ccc(S(=O)(=O)N2CCc3ccccc32)cc1)C(N)=S	?	-62*	-22%	2%	45%	?
CCOC(=O)c1cnc(SCC(=O)Nc2nc(C)c(C)s2)nc1N	3%	nt	-18%	1%	11%	-1%
Cc1ccc(-n2ccnc(NCCc3ccc(S(N)(=O)=O)cc3)c2=O)c(C)c1	nt	nt	-3%	1%	41%	-18%
O=C(COc1cccnc1[N+](=O)[O-])Nc1c(Cl)cccc1Cl	5%	-3	-6%	nt	27%	-6%
COc1c(C)cc(Br)cc1C(=O)Nc1cccc(NC(=O)c2ccco2)c1	-9%	20	-12%	-5%	4%	-12%
COc1ccccc1NC(=O)CSc1nc(N)c(-c2ccccc2)c(=O)[nH]1	-2%	-1	5%	-7%	18%	-7%
CCOC(=O)c1c(C)[nH]c(C)c1S(=O)(=O)N(C)CC(=O)Nc1ccc(C)cc1Br	nt	nt	-9%	-24%	21%	-22%
COc1ccc(Cl)cc1NC(=O)c1cnc2sc(N3CCOCC3)nn2c1=O	nt	nt	8%	32%	0%	1%
CC1=NN(c2ccc(C(=O)O)cc2)C(=O)CC1	-7%	1	1%	?	41%	-16%
Cc1cc(C)nc(/N=C(\NC(=O)C(C)(C)C)Nc2ccc(F)cc2)n1	-20%	8	-20%	-5%	106%	-10%
O=C(CSc1ncnc2ccccc12)NCc1ccco1	-28%	-9	-7%	25µM*	?	?
COc1ccc(NC(C)=O)cc1S(=O)(=O)N1CCN(Cc2cccs2)CC1	-12%	-1	-42%	nt	?	25µM*
Cc1cc(/C=C2\SC(=S)NC2=O)c(C)n1C1CC1	?	nt	?	25µM*	?	?
Cc1cc(C)n2nc3nc(N4CCCCC4)nc(-c4ccco4)c3c2n1	?	-56*	32µM*	10µM*	?	10µM*
O=C(O)c1ccc2c(c1)S(=O)(=O)c1cc(Cl)ccc1C2=O	5%	-52*	6%	nt	-5%	-13%
Cc1ccc(C(C)C)c(OCC(=O)NNC(=O)C(C(C)C)N2C(=O)c3ccccc3C2=O)c1 (stereo unspecified)	-20%	13	-16%	-11%	2%	?
COc1cc(/C=C2/SC(=S)N(CCC(=O)Nc3ccc(C(=O)O)cc3)C2=O)cc(OC)c1OC	4%[11.6 µM]	2	-21%	4%	-10%	56µM*
COc1ccc(S(=O)(=O)NCc2cccnc2)cc1NC(=O)c1ccccc1C	-22%	-73*	-28%	nt	40µM*	?
CCOC(=O)c1cnc(SCC(=O)Nc2ccc(NC(C)=O)c(OC)c2)nc1N	5%	nt	-13%	56%	13%	-13%
Cc1cc(-c2csc(NC(=O)c3ccc(=O)n(C)n3)n2)c(C)n1CC1CCCO1 (stereo unspecified)	-29%	-3	?	-27%	11µM*	?
Nc1ccn(Cc2ccc(F)cc2)n1	-1%	4	-2%	0%	14%	-16%
Cc1cc2ccccc2cn1	nt	nt	4%	nt	-12%	nt
